Source: PubChem BioAssay (NCATS)
Inconclusive results are not listed. Calls of active or inactive are those of the source. Unless noted, calls follow the shape of the full dose curve.

How the values were obtained:
[1] = qHTS for Inhibitors of the Functional Ribonucleoprotein Complex (vRNP) of Lassa (LASV) Arenavirus: LASV Primary Screen - GLuc reporter signal (AID 1347082; calls by dose curve; tested in HEK293 reporter line; also: nearly all actives have a fitted effect of over 60% in size)
[2] = qHTS for Inhibitors of the Functional Ribonucleoprotein Complex (vRNP) of Lassa (LASV) Arenavirus: Viability assay - alamar blue signal for LASV Primary Screen (AID 1347083; calls by dose curve; tested in HEK293 reporter line; also: nearly all actives have a fitted effect of over 80% in size)
[3] = qHTS for Inhibitors of the Functional Ribonucleoprotein Complex (vRNP) of Lymphocytic Choriomeningitis Arenaviruses (LCMV): Viability assay - alamar blue signal for LCMV Primary Screen (AID 1347085; calls by dose curve; tested in HEK293 reporter line; also: nearly all actives have a fitted effect of over 80% in size)
[4] = molecular target: Nucleoprotein (Lymphocytic choriomeningitis virus (strain Armstrong)) (UniProt P09992); assay: qHTS for Inhibitors of the Functional Ribonucleoprotein Complex (vRNP) of Lymphocytic Choriomeningitis Arenaviruses (LCMV): LCMV Primary Screen - GLuc reporter signal (AID 1347086); also: nearly all actives have a fitted effect of over 70% in size

Measured: Potency
Potency is read from the fitted curve at half-maximal effect.

Chain of Nucleoprotein (Lymphocytic choriomeningitis virus (strain Armstrong)) (P09992 whole entry, looked up): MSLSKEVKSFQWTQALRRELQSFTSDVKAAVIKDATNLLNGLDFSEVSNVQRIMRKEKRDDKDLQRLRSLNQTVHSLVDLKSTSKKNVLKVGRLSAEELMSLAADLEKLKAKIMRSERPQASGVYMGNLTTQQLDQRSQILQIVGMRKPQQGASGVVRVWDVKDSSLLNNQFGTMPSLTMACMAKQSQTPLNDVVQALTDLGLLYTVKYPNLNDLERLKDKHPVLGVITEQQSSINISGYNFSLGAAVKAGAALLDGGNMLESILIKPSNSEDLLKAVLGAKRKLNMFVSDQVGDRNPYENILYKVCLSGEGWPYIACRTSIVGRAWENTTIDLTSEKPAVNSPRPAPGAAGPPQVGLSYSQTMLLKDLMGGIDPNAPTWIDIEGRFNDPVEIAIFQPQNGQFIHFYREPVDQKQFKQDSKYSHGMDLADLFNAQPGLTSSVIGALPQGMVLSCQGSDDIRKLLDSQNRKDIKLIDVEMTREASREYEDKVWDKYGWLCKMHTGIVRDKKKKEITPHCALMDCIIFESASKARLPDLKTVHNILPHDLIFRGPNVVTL

CC(c1c(O)c2ccccc2[nH]c1=O)C1(C)CCC(O)C(C)(C)O1 (stereo not given)
inactive: [1] | [2] | [3] | [4]

CCC[C@H]1C[C@H](C(=O)N[C@@H]([C@@H]2O[C@@H](SC)[C@@H](O)[C@@H](O)[C@@H]2O)[C@H](C)Cl)N(C)C1
inactive: [1] | [2] | [3] | [4]

C[C@@H]1CC[C@H]2[C@H](C)[C@H]3CC[C@H]4C5[C@@H](O)CC6=CC(=O)CC[C@]6(C)[C@H]5C[C@H]4C3C(=O)N2C1 (stereo not given in full)
inactive: [1] | [2] | [3] | [4]

CC(=NNC(=S)N1CCC1)c1ccccn1
active: [1] 27.3 nM | [2] 43.2 nM | [3] 38.5 nM | [4] 24.3 nM

CN(C)c1nc(Cc2ccc(NC(=O)c3ccc4ccccc4c3)cc2)nc(Cl)c1CC(=O)O
inactive: [1] | [2] | [3] | [4]

CCC/C=C/C/C=C/C=C/C=N/NN=O
inactive: [1] | [2] | [3] | [4]

O=C1C[C@@H](c2ccc(O)c(O)c2)Oc2c1ccc(O[C@@H]1O[C@H](CO)[C@@H](O)[C@H](O)[C@H]1O)c2O
inactive: [1] | [2] | [3] | [4]

CCCCC(C=O)NC(=O)C(CC(C)C)NC(=O)OCc1ccccc1 (stereo not given)
inactive: [1] | [2] | [3] | [4]

c1csc(-c2ccc(-c3cccs3)s2)c1
inactive: [1] | [2] | [3] | [4]

CC(C)=CCC/C(C)=C/Cc1c(O)ccc(C(=O)/C=C/c2ccc(O)cc2)c1O
inactive: [1] | [2] | [3] | [4]

CC1=CC23C(=O)C(C=C(CO)[C@@H](O)[C@]2(O)[C@H]1O)[C@H]1[C@@H](C[C@H]3C)C1(C)C (stereo not given in full)
inactive: [1] | [2] | [3] | [4]

Cc1coc2c1C(=O)C(=O)c1c-2ccc2c(C)cccc12
inactive: [1] | [2] | [3] | [4]

CN1CCc2cc3c(cc2C1)OCO3
inactive: [1] | [2] | [3] | [4]

CCCCCC(=O)OCC
inactive: [1] | [2] | [3] | [4]

CC12CCC(C1)C(C)(C)C2O (stereo not given)
inactive: [1] | [2] | [3] | [4]

C[C@@H]1O[C@@H](O[C@H]2CC[C@@H](O[C@H]3[C@H](O)C[C@H](c4ccc5c(c4O)C(=O)C4=C(C5=O)[C@@]5(O)C(=O)C[C@](C)(O[C@H]6CC[C@H](O[C@H]7C=CC(=O)[C@H](C)O7)[C@H](C)O6)C[C@@]5(O)C=C4)O[C@@H]3C)O[C@H]2C)C=CC1=O
inactive: [1] | [2] | [3] | [4]

CCCC(=O)C(C)=O
inactive: [1] | [2] | [3] | [4]

ClC1=C(Cl)[C@]2(Cl)[C@@H]3[C@@H](Cl)[C@H]4O[C@H]4[C@@H]3C1(Cl)C2(Cl)Cl
inactive: [1] | [2] | [3] | [4]

COc1c(Br)cc(Br)cc1C(=O)O
inactive: [1] | [2] | [3] | [4]

CN1C(=O)[C@@H]2C[C@@]3([C@@]45C[C@H]6C(=O)N(C)[C@@H](Cc7ccccc7)C(=O)N6[C@@H]4Nc4ccccc45)c4ccccc4N[C@H]3N2C(=O)[C@@H]1Cc1ccccc1
inactive: [1] | [2] | [3] | [4]

CC/C=C\CCCCCCCCCCOC(C)=O
inactive: [1] | [2] | [3] | [4]

CC(=O)OC[C@]12CCC(C)=C[C@H]1O[C@@H]1[C@H](O)[C@@H](OC(C)=O)[C@@]2(C)[C@]12CO2
inactive: [1] | [2] | [3] | [4]

CC(=O)O[C@H]1CC[C@@]2(C)[C@H](C1)C(=O)C[C@H]1[C@@H]3CC[C@@H]4[C@@H](CN5C[C@@H](C)CC[C@H]5[C@@]4(C)O)[C@@H]3C[C@@H]12
inactive: [1] | [2] | [3] | [4]

CC(C)NC[C@@H](C(=O)N1CCN(c2ncnc3c2[C@H](C)C[C@H]3O)CC1)c1ccc(Cl)cc1
active: [1] 968 nM | [2] 243 nM | [3] 485 nM | [4] 863 nM

C=C1CC[C@H](O)C/C1=C/C=C1\CCC[C@]2(C)[C@@H]([C@H](C)CCC(O)C(C)(C)O)CC[C@@H]12 (stereo not given in full)
inactive: [1] | [2] | [3] | [4]

CC[C@@H](C)[C@@H](O)[C@H](C)C(=O)[C@H](C)/C=C(\C)C[C@H](C)[C@@H]1OC(=O)[C@H]1CC
inactive: [1] | [2] | [3] | [4]

C[C@]12C=CC(=O)N[C@@H]1CC[C@H]1[C@H]3CC[C@@H](C(=O)Nc4cc(C(F)(F)F)ccc4C(F)(F)F)[C@@]3(C)CC[C@@H]12
inactive: [1] | [2] | [3] | [4]

COc1ccc(CCC(N)=O)cc1OC
inactive: [1] | [2] | [3] | [4]

C/C(=C\CNc1ncnc2c1ncn2[C@@H]1O[C@H](CO)[C@@H](O)[C@H]1O)CO
inactive: [1] | [2] | [3] | [4]

CC(=O)OC[C@H]1O[C@@H](O[C@H]2C[C@]3(C)C(C[C@@H](O)C4C([C@]5(C)CC[C@@H](C(C)(C)O)O5)CC[C@]43C)[C@@]3(C)CC[C@H](O)C(C)(C)C23)[C@H](O[C@@H]2O[C@@H](C)[C@H](O)[C@@H](O)[C@H]2O)[C@@H](O)[C@@H]1O (stereo not given in full)
inactive: [1] | [2] | [3] | [4]

CCCCN(CCCC)CC(O)c1cc(Cl)cc2c1-c1ccc(Cl)cc1C2=Cc1ccc(Cl)cc1 (stereo not given)
inactive: [1] | [2] | [3] | [4]

CC1=CC[C@H](CC=O)C1(C)C
inactive: [1] | [2] | [3] | [4]

C[C@@H]1[C@H]2[C@@H](O[C@@H]3O[C@H](CO)[C@@H](O)[C@H](O)[C@H]3O)OC=C(C(=O)O)[C@H]2C[C@@H]1O
inactive: [1] | [2] | [3] | [4]

CC(=O)CCC1=C(C)CCCC1(C)C
inactive: [1] | [2] | [3] | [4]

COc1ccc(CO)cc1
inactive: [1] | [2] | [3] | [4]

CC(C)CC(=O)O
inactive: [1] | [2] | [3] | [4]

N=C1SC(=Cc2ccc(-c3ccc4c(c3)C(=O)NC4=O)o2)C(=O)N1c1ccc(Br)cc1
inactive: [1] | [2] | [3] | [4]

O=C(OCC1OC(Oc2ccc(O)cc2)C(O)C(O)C1O)c1ccccc1 (stereo not given)
inactive: [1] | [2] | [3] | [4]

CC[C@H]1NC(=O)[C@@H](NC(=O)c2ncccc2O)[C@@H](C)OC(=O)[C@H](c2ccccc2)NC(=O)[C@@H]2CC(=O)CCN2C(=O)[C@H](Cc2ccccc2)N(C)C(=O)[C@@H]2CCCN2C1=O
inactive: [1] | [2] | [3] | [4]

O=c1cc(-c2ccccc2)oc2cc(O)ccc12
inactive: [1] | [2] | [3] | [4]

COc1ccc(-c2coc3cc(O)cc(O)c3c2=O)cc1OC
inactive: [1] | [2] | [3] | [4]

COc1cc(O)c2c(=O)c3c(O[C@H]4O[C@@H](CO)[C@H](O)[C@@H](O)[C@@H]4O)ccc(O)c3oc2c1
inactive: [1] | [2] | [3] | [4]

COc1cc2c(OC(C)=O)c3c(c(-c4ccc5c(c4)OCO5)c2cc1OC)C(=O)OC3
inactive: [1] | [2] | [3] | [4]

CCCCCCCCOS(=O)(=O)O
inactive: [1] | [2] | [3] | [4]

SC1CCCC1
inactive: [1] | [2] | [3] | [4]

C=C1[C@H]2CC[C@@H]3[C@H]2C(C)(C)CCC[C@]13C
inactive: [1] | [2] | [3] | [4]

C[C@H]1OC(=O)CC[C@@H]2[C@]1(C)CCC1[C@@]2(C)CC[C@@]2(C)C3CC(C)(C)CC[C@]3(CO)CC[C@]12C (stereo not given in full)
inactive: [1] | [2] | [3] | [4]

COC(=O)/C=C\C(=O)O
inactive: [1] | [2] | [3] | [4]

OC[C@H]1O[C@@H](OC[C@H]2O[C@@H](O)[C@H](O)[C@@H](O)[C@@H]2O)[C@H](O)[C@@H](O)[C@@H]1O
inactive: [1] | [2] | [3] | [4]

COc1cc(OC)c2c(c1)C(=O)OC2
inactive: [1] | [2] | [3] | [4]

CNCCO
inactive: [1] | [2] | [3] | [4]

Cc1[nH]c(C=C2C(=O)Nc3ccccc32)c(C)c1CCC(=O)O
active: [2] 10900 nM | [3] 21700 nM | [4] 34300 nM
inactive: [1]

CCCCCCCCCCCC
inactive: [1] | [2] | [3] | [4]

O=C(CNC(=O)c1ccccc1)c1ccccc1
inactive: [1] | [2] | [3] | [4]

CC(C)c1cccc(O)c1
inactive: [1] | [2] | [3] | [4]

CC1=C(C=O)C(C)(C)CCC1
inactive: [1] | [2] | [3] | [4]

CC1(C)CCc2c([nH]c3ccccc3c2=O)O1
inactive: [1] | [2] | [3] | [4]

CC1=CC(=O)[C@H]2C[C@@H]1C2(C)C
inactive: [1] | [2] | [3] | [4]

COc1ccc(-c2coc3cc(OC(C)=O)c(OC)cc3c2=O)cc1
inactive: [1] | [2] | [3] | [4]

COc1c2c(c(C)c3c1C(=O)OC3)O[C@@]1(C)CC[C@@]3(O)C(C)(C)OC(=O)CC[C@]3(C)[C@H]1C2
inactive: [1] | [2] | [3] | [4]
